Experimental findings from PubChem BioAssay (EPA / NIEHS) are described below.

Active and inactive are the calls of the source. The calls were made as follows: active = hit-call score of the fitted dose curve at least 0.9, where 1 is the maximum; inactive = score below 0.9.

What all share (settings): mRNA level, 48 h; actives raise or lower the signal
Read-out in test [1]: BCL2L11 (gene 10018)
Nature of the test: LTEA_HepaRG_BCL2L11: Life Technologies and Expression Analysis (LTEA) Assay for Bcl-2 (BCL2L11) gene using HepaRG (AID 2283473). Summed up: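 Differentiated human HepaRG cells were exposed 48 h in serum-free induction medium to eight half-log concentrations up to 100 uM in 0.5% DMSO, in duplicate. BCL2L11 mRNA was quantified by TaqMan qRT-PCR, normalized to ACTB, GAPDH and POLR2A; induction or repression fitted versus DMSO.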

Read-out in test [2]: Apolipoprotein A-V (APOA5) gene, APOA5 (gene 116519)
Kind of test: LTEA_HepaRG_APOA5: Life Technologies and Expression Analysis (LTEA) Assay for Apolipoprotein A-V (APOA5) gene using HepaRG (AID 2283474). The gist of the method: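 Differentiated HepaRG cells in serum-free induction medium, exposed 48 h in duplicate to eight half-log concentrations topping at 100 uM (0.5% DMSO). APOA5 mRNA by Fluidigm TaqMan qRT-PCR, normalized to ACTB, GAPDH and POLR2A; bidirectional fit versus DMSO.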

Read-out in test [3]: Bcl-2 (BID) gene, BID (gene 637)
Kind of test: LTEA_HepaRG_BID: Life Technologies and Expression Analysis (LTEA) Assay for Bcl-2 (BID) gene using HepaRG (AID 2283476). Summed up: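 Duplicate 48 h treatments of HepaRG cells in serum-free induction medium spanned 100 uM downward in half-log steps, 0.5% DMSO. Transcript change quantified by qRT-PCR against three housekeeping genes, fitted up or down versus DMSO.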

Read-out in test [4]: Caspase-3 (Homo sapiens) (UniProt P42574)
Kind of test: LTEA_HepaRG_CASP3: Life Technologies and Expression Analysis (LTEA) Assay for cysteine-aspartic acid protease (CASP3) using HepaRG (AID 2283477). The gist of the method: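 Differentiated HepaRG cells, plated 48 h, were treated in duplicate in serum-free induction medium for 48 h with eight half-log concentrations up to 100 uM in 0.5% DMSO. CASP3 mRNA measured by qRT-PCR, normalized to ACTB, GAPDH, POLR2A.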

Read-out in test [5]: Cytochrome P450 (CYP24A1), CYP24A1 (gene 1591)
Nature of the test: LTEA_HepaRG_CYP24A1: Life Technologies and Expression Analysis (LTEA) Assay for Cytochrome P450 (CYP24A1) using HepaRG (AID 2283478). Summed up:
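HepaRG cells plated 48 h, then exposed in duplicate in serum-free induction medium for 48 h to 8-point half-log series from 100 uM in 0.5% DMSO. CYP24A1 mRNA by Fluidigm qRT-PCR, normalized to ACTB, GAPDH, POLR2A; bidirectional fit versus DMSO.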

Read-out in test [6]: Cytochrome P450 (CYP1A2), CYP1A2 (gene 1544)
Kind of test: LTEA_HepaRG_CYP1A2: Life Technologies and Expression Analysis (LTEA) Assay for Cytochrome P450 (CYP1A2) using HepaRG (AID 2283479). The gist of the method: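 Differentiated human HepaRG cells in serum-free induction medium exposed 48 hours in duplicate to 8 half-log concentrations from 100 uM, 0.5% DMSO. CYP1A2 mRNA quantified by qRT-PCR, normalized to ACTB, GAPDH and POLR2A; bidirectional fitting versus DMSO.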

Read-out in test [7]: cysteine-aspartic acid protease (CASP8), CASP8 (gene 841)
Kind of test: LTEA_HepaRG_CASP8: Life Technologies and Expression Analysis (LTEA) Assay for cysteine-aspartic acid protease (CASP8) using HepaRG (AID 2283480). The gist of the method:
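Concentration-response in duplicate up to 100 uM (half-log steps, 0.5% DMSO) on differentiated HepaRG cultures for 48 h. Expression change of CASP8 mRNA is determined by TaqMan qRT-PCR with housekeeping-gene normalization.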

Read-out in test [8]: Cytochrome P450 (CYP2B6), CYP2B6 (gene 1555)
Nature of the test: LTEA_HepaRG_CYP2B6: Life Technologies and Expression Analysis (LTEA) Assay for Cytochrome P450 (CYP2B6) using HepaRG (AID 2283481). The gist of the method:
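Differentiated human HepaRG cells in serum-free induction medium, dosed in duplicate for 48 h over 8 half-log concentrations topping at 100 uM (0.5% DMSO). CYP2B6 mRNA measured by TaqMan qRT-PCR, normalized to ACTB, GAPDH, POLR2A; bidirectional fit versus DMSO.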

Read-out in test [9]: Cytochrome P450 2C19 (Homo sapiens) (UniProt P33261)
Kind of test: LTEA_HepaRG_CYP2C19: Life Technologies and Expression Analysis (LTEA) Assay for CYP2C19 using HepaRG (AID 2283482). Summed up:
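Differentiated HepaRG cells in serum-free induction medium exposed 48 h in duplicate, 8 concentrations from 100 uM by half-log steps in 0.5% DMSO. CYP2C19 mRNA measured by TaqMan qRT-PCR, normalized to ACTB, GAPDH, POLR2A. Bidirectional fit versus DMSO.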

Chain of Cytochrome P450 2C19 (Homo sapiens) (P33261 whole entry, looked up): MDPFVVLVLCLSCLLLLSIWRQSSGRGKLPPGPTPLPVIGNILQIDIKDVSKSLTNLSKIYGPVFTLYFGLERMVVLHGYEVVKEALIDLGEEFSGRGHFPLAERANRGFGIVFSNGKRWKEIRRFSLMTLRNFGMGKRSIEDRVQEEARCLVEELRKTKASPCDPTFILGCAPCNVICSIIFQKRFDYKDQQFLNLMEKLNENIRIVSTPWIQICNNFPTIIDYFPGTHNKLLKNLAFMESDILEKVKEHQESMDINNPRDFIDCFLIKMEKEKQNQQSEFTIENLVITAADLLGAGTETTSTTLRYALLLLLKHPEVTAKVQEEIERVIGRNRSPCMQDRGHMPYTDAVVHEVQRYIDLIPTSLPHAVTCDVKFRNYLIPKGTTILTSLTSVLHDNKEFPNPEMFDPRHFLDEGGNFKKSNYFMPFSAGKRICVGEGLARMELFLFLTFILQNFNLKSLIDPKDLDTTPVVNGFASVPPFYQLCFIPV
Chain of Caspase-3 (Homo sapiens) (P42574 whole entry, looked up): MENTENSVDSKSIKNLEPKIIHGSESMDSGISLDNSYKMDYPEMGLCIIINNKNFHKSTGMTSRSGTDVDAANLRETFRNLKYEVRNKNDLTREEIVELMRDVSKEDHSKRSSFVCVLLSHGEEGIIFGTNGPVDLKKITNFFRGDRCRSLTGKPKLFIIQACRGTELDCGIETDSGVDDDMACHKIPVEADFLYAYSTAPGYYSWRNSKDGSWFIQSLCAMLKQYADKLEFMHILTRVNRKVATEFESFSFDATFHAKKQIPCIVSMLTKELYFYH

Regarding `COP(=O)(OC)OC=C(Cl)Cl`, the compound was called inactive in test [1], in test [2], in [3], in [4], in test [5] and in test [6]. In addition, the compound was classed as inactive in test [7] and in test [9]. The AC50 in test [8] is 6.48 µM (active).

As to `O=[N+]([O-])c1c(Cl)c(Cl)c(Cl)c(Cl)c1Cl`, the result in test [1], in test [2], in test [3], in test [4], in [5] and in test [7] was inactive. In test [9], the call was inactive. Further, the values for the AC50 in test [6] and in test [8] were 36.7 µM (active) and 5.88 µM (active), respectively.

For `CN1CSC(=S)N(C)C1`, the call in [1], in test [2], in [3], in test [4], in test [5] and in test [7] was inactive. Moreover, the call in test [8] and in test [9] was inactive. In addition, in [6], the AC50 was 34.7 µM (active).

For the compound `Clc1ccccc1-c1nnc(-c2ccccc2Cl)nn1`, the call in test [1], in test [2], in test [3], in test [4], in test [5] and in test [7] was inactive. Also, the AC50 in test [6] is 17.3 µM (active); in test [8] it was 7.28 µM (active); in [9], 15.3 µM (active).

Regarding `CNC(=O)Oc1ccccc1OC(C)C`, the compound was classed as inactive in [1], in [2], in [3], in test [4], in test [5] and in [6]. Further, the outcome in [7] and in test [9] was inactive. Also, the AC50 in test [8] is 3.17 µM (active).

Consider `CCc1ccc(C(=O)NN(C(=O)c2cc(C)cc(C)c2)C(C)(C)C)cc1`, for which the result in test [1], in [2], in test [3], in [4], in test [5] and in test [6] was inactive. In addition, the call in test [7] was inactive. In addition, the AC50 is 92.4 µM (active) in test [8] and 2.71 µM (active) in [9].

Turning to `CNC(=O)/C=C(\C)OP(=O)(OC)OC`, the result in [1], in [2], in test [3], in test [4], in test [5] and in test [6] was inactive. The outcome in test [7], in [8] and in [9] was inactive.

On to `CCCN(CCOc1c(Cl)cc(Cl)cc1Cl)C(=O)n1ccnc1`, for which the concentration at half-maximal activity (AC50) in test [1] was 12.7 µM (active); in test [2], 39 µM (active); in [6], 3.86 µM (active); in test [8], 31 µM (active); in test [9] it was 36.8 µM (active). For the same compound, the outcome in test [3], in [4], in test [5] and in test [7] was inactive.

For the compound `COP(=S)(OC)Oc1ccc(SC)c(C)c1`, the compound was classed as inactive in test [1], in [2], in test [3], in test [4], in [5] and in test [7]. Also, the AC50 was 35 µM (active) in [6], 7.23 µM (active) in test [8] and 50 µM (active) in test [9].

With `CCOCN(C(=O)CCl)c1c(C)cccc1CC`, the AC50 in [1] is 67.5 µM (active); in test [2], 79.4 µM (active); in test [8], 0.077 µM (active); in [9], 89.5 µM (active). In addition, the outcome in [3], in [4], in [5], in test [6] and in [7] was inactive.

Turning to `C[C@H]1[C@H](c2ccc(Cl)cc2)SC(=O)N1C(=O)NC1CCCCC1`, the AC50 in [1] is 67.2 µM (active); in test [2] it was 36.8 µM (active); in [6] it was 83.9 µM (active); in [8] it was 81.7 µM (active); in test [9], 89 µM (active). The call in test [3], in test [4], in test [5] and in test [7] was inactive.

Turning to `Cc1[nH]c(=O)n(C(C)(C)C)c(=O)c1Cl`, the call in test [1], in test [2], in [3], in test [4], in test [5] and in [7] was inactive. In addition, the results for the AC50 in test [6], in [8] and in test [9] were 36.2 µM (active), 15.6 µM (active) and 31.1 µM (active), respectively.
